A number with no mark means an inactive call. Activity calls are given as the source filed them. Cut-off read from the data, not from the text of the source, unless noted: active = inhibition above about 42%; inactive = the rest.
How the values were obtained:
[1] = StAR promoter reporter inhibitors, counter-screen for LRH-1 inverse agonist project, cell-based, luminescence, high throughput (AID 651611; in the data active = inhibition above about 28%); details: StAR promoter luciferase reporter counterscreen, at 3.6 µM, stronger effect = higher value
[2] = target: Nuclear receptor subfamily 5 group A member 2 (Homo sapiens) (UniProt O00482); assay: LRH-1 (NR5A2) inverse agonists, retest, confirmation, cell-based, luminescence (AID 651613); details: cell-based LRH-1 luciferase reporter, inverse agonism; at 3.6 µM; stronger effect = higher value;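 note: HEK293T cells co-transfected with LRH-1 and StAR promoter luciferase reporter; 0% = vehicle wells and 100% = parental cells lacking receptor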
Chain of Nuclear receptor subfamily 5 group A member 2 (Homo sapiens) (O00482 whole entry, looked up): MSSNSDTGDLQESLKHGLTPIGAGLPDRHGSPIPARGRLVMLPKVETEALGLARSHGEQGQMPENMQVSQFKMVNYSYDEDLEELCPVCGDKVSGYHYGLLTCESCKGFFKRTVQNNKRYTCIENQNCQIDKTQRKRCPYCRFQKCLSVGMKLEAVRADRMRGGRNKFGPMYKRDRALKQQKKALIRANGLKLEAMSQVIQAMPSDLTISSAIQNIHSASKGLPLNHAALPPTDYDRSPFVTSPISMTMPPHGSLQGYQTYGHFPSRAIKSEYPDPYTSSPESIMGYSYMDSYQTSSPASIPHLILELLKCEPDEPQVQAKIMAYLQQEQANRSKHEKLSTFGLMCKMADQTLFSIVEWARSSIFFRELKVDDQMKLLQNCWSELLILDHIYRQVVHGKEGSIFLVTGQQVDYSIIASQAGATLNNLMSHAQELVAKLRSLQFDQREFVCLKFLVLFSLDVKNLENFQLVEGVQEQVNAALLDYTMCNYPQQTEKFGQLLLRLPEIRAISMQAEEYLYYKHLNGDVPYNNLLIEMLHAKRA

[3] = target: Steroidogenic factor 1 (Homo sapiens) (UniProt Q13285); assay: SF1 (NR5A1) inverse agonists, counter-screen for LRH-1 inverse agonist project, cell-based, luminescence, high throughput (AID 651614; in the data active = inhibition above about 44%;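 note: cells cotransfected with StAR promoter reporter and SF1 expression vector; 0% = vehicle on cells with receptor and 100% = vehicle on cells lacking receptor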); details: cell-based SF1 luciferase reporter, at 3.6 µM, stronger effect = higher value
Chain of Steroidogenic factor 1 (Homo sapiens) (Q13285 whole entry, looked up, the tested form may be a part): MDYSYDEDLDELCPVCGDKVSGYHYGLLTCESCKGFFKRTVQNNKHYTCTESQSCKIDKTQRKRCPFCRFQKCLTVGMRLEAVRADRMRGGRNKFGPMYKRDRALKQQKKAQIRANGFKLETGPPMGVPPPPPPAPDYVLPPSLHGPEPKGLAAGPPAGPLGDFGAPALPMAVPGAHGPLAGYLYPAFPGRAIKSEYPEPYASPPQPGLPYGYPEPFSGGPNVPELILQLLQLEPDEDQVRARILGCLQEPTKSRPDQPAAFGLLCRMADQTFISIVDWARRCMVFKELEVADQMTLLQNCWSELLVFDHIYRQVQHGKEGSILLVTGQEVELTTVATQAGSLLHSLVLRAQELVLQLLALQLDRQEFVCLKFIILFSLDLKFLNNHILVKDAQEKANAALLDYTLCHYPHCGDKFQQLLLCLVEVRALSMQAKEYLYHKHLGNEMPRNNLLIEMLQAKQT

[4] = VP16 transactivation reporter inhibitors, counter-screen for LRH-1 inverse agonist project, cell-based, luminescence, high throughput (AID 651615; in the data active = inhibition above about 33%); details: Gal4-VP16 luciferase reporter cells, at 3.6 µM, stronger effect = higher value

Row | Compound | inhibition [1] | inhibition [2] | inhibition [3] | inhibition [4]
1 | COc1ccc(CCNC(=O)COC(=O)c2cccn2C)cc1 | 19% | 42.9% (active) | 46.3% (active) | -13.7%
2 | CCOc1ccc(CCNC(=O)COC(=O)c2nc(Cl)ccc2Cl)cc1OCC | -2.83% | 39.2% | 28.2% | -0.88%
3 | CCOc1cc(/C=C2\C(=N)N3N=C(C)SC3=NC2=O)ccc1OCCOc1cccc(OC)c1 | 10% | 39.7% | 40.2% | 6.87%
4 | CCCc1cc(NCC2CCCO2)n2c(nc3ccccc32)c1C#N (stereo unspecified) | -0.55% | 40.1% | 35.5% | 1.26%
5 | O=C(CSC1=NC2(CCCCCC2)N=C1c1ccccc1)Nc1ccc2c(c1)OCCO2 | 8.01% | 60.2% (active) | 62.2% (active) | 12.7%
6 | COc1ccc(C2=Nn3c(nnc3-c3ccccc3OC)SC2)cc1OC1CCOC1 (stereo unspecified) | 54.4% (active) | 69.1% (active) | 71.1% (active) | 19.3%
7 | CN(CCc1ccccc1)C(=O)c1ccc(NC(=O)Cc2ccc(NC(=O)C3CCCN(C(=O)CCc4ccccc4)C3)cc2)cc1 (stereo unspecified) | 30.9% (active) | 62.4% (active) | 64.5% (active) | 59.8% (active)
8 | O=C(COc1ccc2c3c(c(=O)oc2c1)CCCC3)NCCN1CCOCC1 | 0.51% | 41.4% (active) | 23.5% | -1.02%
9 | C#CCN(C[C@@H]1[C@@H](OC(=O)NCC2CCCCC2)[C@@H](OC(=O)NCC2CCCCC2)Cn2c(=O)ccc(=O)n21)S(=O)(=O)c1ccc(C)cc1 | 38.3% (active) | 62.4% (active) | 74.5% (active) | 70.8% (active)

From PubChem BioAssay
